# Measurements from PubChem BioAssay AID1671190 (National Center for Advancing Translational Sciences (NCATS), 2021).
# Out of some 580,000 compounds screened, about 6,100 (1.1%) were called active. Inconclusive results (about 15%) are left out. Calls follow the shape of the dose curve; as a rule, active = well fitted inhibition curve with a large enough effect; inconclusive = small, poorly fitted or top-dose-only effect, or another doubt; inactive = no such curve, though single readings can be large or run the other way. What follows is part of a selection rich in actives, with near analogues and random picks from the rest.
# Target: Polyunsaturated fatty acid lipoxygenase ALOX12 (Homo sapiens) (UniProt P18054)
# Assay: Primary qHTS assay for inhibitors of human arachidonate 12S-lipoxygenase (ALOX12): Round 2
# Conditions: purified 12hLO, xylenol orange hydroperoxide absorbance; series mostly up to 108 µM; activity change, negative = inhibition: at the top concentration
# How it was run: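 Purified human 12hLO (150 nM final) in 25 mM Hepes, 0.01% Triton X-100, pH 7.0 was preincubated 15 min at room temperature with compound. Then 40 uM arachidonic acid was added, 30 min. Hydroperoxide was read by Fe-XO absorbance ratio 573/405 nm.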
# % is scaled to controls: 0 for no effect and ±100 for the full control effect; potency is read from the fitted curve at half-maximal effect.
# Sequence of Polyunsaturated fatty acid lipoxygenase ALOX12 (Homo sapiens) (P18054 whole entry, looked up): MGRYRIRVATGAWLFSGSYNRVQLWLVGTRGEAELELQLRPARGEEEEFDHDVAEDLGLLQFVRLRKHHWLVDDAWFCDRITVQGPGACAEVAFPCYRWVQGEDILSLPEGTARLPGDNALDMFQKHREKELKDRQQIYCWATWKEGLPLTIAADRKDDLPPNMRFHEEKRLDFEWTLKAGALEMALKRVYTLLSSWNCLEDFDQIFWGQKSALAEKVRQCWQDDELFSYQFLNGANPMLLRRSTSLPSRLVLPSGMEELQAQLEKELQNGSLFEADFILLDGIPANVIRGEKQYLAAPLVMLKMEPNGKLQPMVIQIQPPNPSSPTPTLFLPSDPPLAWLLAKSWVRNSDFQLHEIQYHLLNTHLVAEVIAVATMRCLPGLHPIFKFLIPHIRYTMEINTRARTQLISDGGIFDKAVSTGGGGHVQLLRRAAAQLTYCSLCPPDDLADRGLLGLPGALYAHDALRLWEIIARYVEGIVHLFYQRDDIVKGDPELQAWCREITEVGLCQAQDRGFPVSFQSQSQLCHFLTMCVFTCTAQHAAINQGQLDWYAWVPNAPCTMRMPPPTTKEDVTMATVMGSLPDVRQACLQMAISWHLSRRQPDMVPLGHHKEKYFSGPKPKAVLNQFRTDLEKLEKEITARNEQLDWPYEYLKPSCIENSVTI
Structure (SMILES),Potency,"activity change, negative = inhibition"
COc1ccc(COc2ccc(C(=O)O)cc2OC)cc1Br,,-3.21% (inactive)
CC(C)N1C(=O)C2(CCCC2)C1C(=O)Nc1ccc2c(c1)N(C)CCC2 (configuration not stated),,71.1% (inactive)
N#Cc1cccnc1-c1cccc(C(=O)O)c1,56.2 µM (active),
O=C(Nc1ccc(N2CCOCC2)c(Cl)c1)c1ccc2c3c(cccc13)CC2,,-15.8% (inactive)
Cc1c(Cc2ccccc2)c(=O)oc2c(C)c(OC(C)C(=O)O)ccc12 (configuration not stated),,-4.47% (inactive)
O=C(Nc1nc(-c2ccco2)c(-c2ccco2)s1)c1ccco1,31.6 µM (active),
CC(=O)c1sc(N2C(=O)c3oc4ccccc4c(=O)c3C2c2ccc(C)cc2)nc1C (configuration not stated),,15.6% (inactive)
Cc1cc(OC(C)C(=O)Nc2sc3c(c2C(N)=O)CCCC3)ccc1Cl (configuration not stated),,-6.03% (inactive)
COc1cccc(NC(=O)c2csnn2)c1,,-18.6% (inactive)
COc1cccc(C(=O)N2CCc3nc(C4CC4)nc(-c4ccc(Cl)cc4)c3C2)c1,10 µM (active),
COc1cccc(-c2nc3n(n2)C(c2ccccc2Cl)C(C(N)=O)=C(C)N3)c1 (configuration not stated),,337% (inactive)
COc1cc(C(=S)NCc2ccccc2)cc(Br)c1O,39.8 µM (active),
CCC(=O)NNC(=S)Nc1ccccc1,,-23.1% (inactive)
CCCn1nc(C(=O)N(CCOC)Cc2cccs2)c2ccccc2c1=O,,49.1% (inactive)
Fc1ccccc1COc1ccc(-c2nnco2)cc1,,0.307% (inactive)
Cc1ccc(NNC(=O)c2cccs2)cc1Cl,8.91 µM (active),

Structure (SMILES),Potency,"activity change, negative = inhibition"
CN1Cc2ncnc(NCc3cccs3)c2CN(c2ccccc2)C1=O,,-6.3% (inactive)
CC(NC(=O)CSc1ccc(F)c(F)c1)c1nc2ccccc2[nH]1 (configuration not stated),,23.4% (inactive)
CC(C)c1ccc(/C=N/NC(=O)c2cc(C3CC3)nc3ccccc23)cc1,,-1.68% (inactive)
CC(C)c1ccc(/C=C(/C#N)c2nc3ccccc3[nH]2)cc1,,-19.9% (inactive)
Cc1nc(-c2cccnc2)sc1CCNS(=O)(=O)c1cccs1,,-2.94% (inactive)
CC(C)C[C@@H]1N[C@H](C(=O)NCc2ccc(F)cc2)Cc2cn(C)c3cccc1c23,,23.5% [at 176 µM] (inactive)
O=C(NC(c1ccc(-c2ccccc2)cc1)c1cnccn1)C1CCN(CCOc2ccc(Cl)cc2Cl)CC1 (configuration not stated),44.7 µM (active),
CCn1nc(C(=O)Nc2ccccn2)c2ccccc2c1=O,,-0.227% (inactive)
Cc1ccc(/C=C/C(=O)/C=C/c2ccc(C)cc2)cc1,,-13.9% (inactive)
O=C(OC12CC3CC(CC(C3)C1)C2)c1ccc(NCc2cc(O)ccc2O)cc1,31.6 µM (active),
COc1cc(C2CC(=O)N3CN(Cc4ccccc4)CSC3=C2C#N)ccc1OCc1ccccc1 (configuration not stated),14.1 µM (active),
COc1ccccc1-c1cc(NC(C)=O)c2ncc(-c3ccc(F)cc3)n2c1,44.7 µM (active),
COc1ccc(OC2CN(Cc3cccn3C)C2)cc1,,5.21% [at 12.5 µM] (inactive)
CC(C(=O)NC(=O)NC1CCCCC1)n1cnc2c1c(=O)n(C)c(=O)n2C (configuration not stated),,-6.16% (inactive)
CCN(CC(=O)Nc1cc(Cl)ccc1C)C(=O)CSCc1ccccc1,,5.18% (inactive)
Cc1nn(C)c2c1c(C(F)(F)F)cc(=O)n2C(C)C(=O)NCc1ccc(Cl)cc1 (configuration not stated),,-0.223% (inactive)
